Measured values reported in PubChem BioAssay.
Where “and” joins values, the source holds several entries; their conditions need not be identical. Identical values can stand only once. Calls of active or inactive are those of the source.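 How the source made its calls, unless noted: active means normalized viability below 100% at a tested concentration; inactive means the rest.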

What was measured:
[1] = Wnt pathway potentiators raising nuclear beta-catenin – imaging, WNT3A-conditioned medium, mouse C2C12, NPC library, primary screen (AID 1117326; in the data active means nuclear beta-catenin stimulation mostly above about 4.2%, no sharp cut-off; inactive means mostly below about 10%); details: stronger effect = higher value
[2] = stimulators of insulin release from INS-1E, primary screen, cell-based, 5 mM glucose, NPC library (AID 1117329;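 active means compound raises insulin release from rat beta cells at 5 mM glucose, no numeric limit stated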); details: rat INS-1E insulin secretion, at 10 µM, stronger effect = higher value
[3] = growth inhibition of GSK3B-pretreated HCT116 cells – cell-based, CellTiter-Glo, 0.2 to 20 µM (AID 1117336;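 active means compounds lowering colon cancer cell viability after pretreatment blocking the GSK3B kinase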); details: HCT116 viability after GSK3B inhibitor, at 20 µM, stronger effect = higher value
[4] = inhibition of endothelial tube formation, primary screen, imaging, VEGF stimulated, CD31 staining, tube area, NPC library (AID 1117340;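 active means compound that reduces growth-factor-driven endothelial tube area in a mixed cell culture, no cutoff stated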); details: VEGF-stimulated ADSC/ECFC co-culture, at 10 µM, stronger effect = higher value
[5] = GLP1 release stimulators, primary, NCI-H716, NPC library (AID 1117341;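 active means compound raises GLP1 secretion from the human gut endocrine cells, with no numeric limit stated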); details: NCI-H716 cells, at 10 µM, stronger effect = higher value
[6] = HCT116 colon cancer cell growth inhibition, primary screen, CellTiter-Glo luminescence, NPC library (AID 1117342;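 active means compounds that lower survival of HCT116 colon cancer cells in the luminescence readout, no numeric limit stated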); details: at 20 µM (top of the series)
[7] = reduced SW480 viability measured with CellTiter-Glo, NPC library, primary (AID 1117343;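 active means compounds that lower viability of the colon cancer cells in the luminescence readout, with no numeric limit stated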); details: CellTiter-Glo luminescence; at 20 µM (top of the series) unless noted
[8] = NPC library primary testing for decreased DLD-1 cell viability via CellTiter-Glo (AID 1117346;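 active means compounds that lower survival of DLD-1 colon cancer cells in the luminescence readout, no cutoff given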); details: DLD-1 viability, CellTiter-Glo luminescence; at 20 µM (top of the series)
[9] = drug combination growth inhibition, ovarian cancer – cell-based, oncology-focused library, rucaparib conditional, profiling panel (AID 1508598); details: patient-derived ovarian cancer cells, CellTiter-Glo viability, 144 h, stronger effect = lower value
[10] = MELAS cybrid and Rieske KO viability enhancers – cell-based, MELAS cybrids, Rieske KO mouse fibroblasts, CellTiter-Glo, primary screen (AID 1508586;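 active means mean z-score across replicates of 1.96 or higher in either the MELAS or the Rieske mutant cell line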;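 further: z relative to plate mean and SD of compound and empty wells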); details: low glucose
[11] = molecular target: NAD(+) hydrolase SARM1 (Homo sapiens) (UniProt Q6SZW1); assay: blocking NAD cleavage by SARM1 SAM-TIR – cell lysate, NAD-Glo luminescence (AID 1508614;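 active means compound whose remaining NAD level is above about 45 nM, limit read from the data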); details: SAM-TIR HEK293T lysate NADase, at 1 µM, stronger effect = higher value
Chain of NAD(+) hydrolase SARM1 (Homo sapiens) (Q6SZW1 whole entry, looked up, the tested form may be a part): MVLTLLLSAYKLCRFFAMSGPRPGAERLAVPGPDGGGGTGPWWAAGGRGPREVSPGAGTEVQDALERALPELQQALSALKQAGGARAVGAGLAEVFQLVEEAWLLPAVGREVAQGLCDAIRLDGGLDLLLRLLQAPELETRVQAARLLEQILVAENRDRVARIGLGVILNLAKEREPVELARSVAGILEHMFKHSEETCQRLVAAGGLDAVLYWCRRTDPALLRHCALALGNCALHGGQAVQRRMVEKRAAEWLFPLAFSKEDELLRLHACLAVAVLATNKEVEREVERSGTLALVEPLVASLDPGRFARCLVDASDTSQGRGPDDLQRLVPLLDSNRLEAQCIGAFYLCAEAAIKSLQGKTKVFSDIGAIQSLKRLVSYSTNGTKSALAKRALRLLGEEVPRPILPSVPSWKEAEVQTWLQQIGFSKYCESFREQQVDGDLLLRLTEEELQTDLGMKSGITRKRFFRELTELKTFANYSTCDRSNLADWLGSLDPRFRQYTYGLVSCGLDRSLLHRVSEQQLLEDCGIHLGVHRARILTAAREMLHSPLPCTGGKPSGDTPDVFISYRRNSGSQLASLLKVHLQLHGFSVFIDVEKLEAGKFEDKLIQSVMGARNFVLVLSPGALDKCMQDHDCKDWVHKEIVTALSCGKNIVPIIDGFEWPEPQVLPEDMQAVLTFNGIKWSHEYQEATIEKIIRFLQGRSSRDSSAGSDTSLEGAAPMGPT

[12] = molecular target: Mitogen-activated protein kinase 7 (Homo sapiens) (UniProt Q13164); assay: Gal4-ERK5 driven luciferase induction – cell-based, HTS, primary screen (AID 1508626;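 active means luciferase signal above three times the same-plate solvent-only control wells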;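 further: luciferase driven by Gal4-ERK5 fusion binding five Gal4 sites before minimal TATA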); details: HeLa Gal4-ERK5 transactivation, 18 h, at 5 µM, stronger effect = higher value
Chain of Mitogen-activated protein kinase 7 (Homo sapiens) (Q13164 whole entry, looked up, the tested form may be a part): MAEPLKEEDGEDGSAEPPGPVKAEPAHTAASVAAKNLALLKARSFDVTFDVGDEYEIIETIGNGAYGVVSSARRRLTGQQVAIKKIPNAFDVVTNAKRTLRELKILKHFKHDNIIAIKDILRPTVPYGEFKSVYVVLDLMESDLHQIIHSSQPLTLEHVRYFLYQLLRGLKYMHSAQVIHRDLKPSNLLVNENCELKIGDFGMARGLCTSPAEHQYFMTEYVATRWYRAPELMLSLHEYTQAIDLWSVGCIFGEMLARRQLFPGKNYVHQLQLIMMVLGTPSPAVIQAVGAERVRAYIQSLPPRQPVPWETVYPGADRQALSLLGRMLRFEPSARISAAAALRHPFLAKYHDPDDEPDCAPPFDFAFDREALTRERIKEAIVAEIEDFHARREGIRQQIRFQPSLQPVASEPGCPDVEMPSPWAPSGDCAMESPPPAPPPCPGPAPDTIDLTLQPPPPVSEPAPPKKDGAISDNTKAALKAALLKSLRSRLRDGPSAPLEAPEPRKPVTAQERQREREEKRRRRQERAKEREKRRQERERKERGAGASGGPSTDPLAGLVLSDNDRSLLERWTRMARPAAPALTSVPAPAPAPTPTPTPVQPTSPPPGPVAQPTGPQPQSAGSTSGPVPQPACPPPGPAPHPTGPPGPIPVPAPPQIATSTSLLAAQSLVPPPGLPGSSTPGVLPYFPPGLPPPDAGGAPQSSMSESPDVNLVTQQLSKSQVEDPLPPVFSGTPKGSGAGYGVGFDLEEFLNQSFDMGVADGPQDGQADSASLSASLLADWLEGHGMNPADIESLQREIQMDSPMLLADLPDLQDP

[13] = viability loss with induced miR-34 in A549 – imaging, A549 dox-inducible miR-34, nuclei and caspase counts, primary screen (AID 1347080;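 active means compounds whose cell count with miR-34 switched on is under 0.7 times the count with it off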); details: A549 miR-34 inducible, Hoechst nuclei count, 48 h
[14] = MELAS cybrid survival, CellTiter-Glo 48 h, stronger effect = higher value
[15] = Rieske KO mouse fibroblast survival, CellTiter-Glo 72 h
[16] = stronger effect = lower value, cell number ratio, induced over uninduced
[17] = measured here: relative caspase fold change +Dox/-Dox
[18] = measured here: total cells with miR-34 induction, stronger effect = lower value
[19] = measured here: total cells without miR-34 induction

CN1CC[C@H](c2c(O)cc(O)c3c(=O)cc(-c4ccccc4Cl)oc23)[C@H](O)C1
76.1%: nuclear beta-catenin stimulation ([1]; stimulation, at 2 µM)
active: nuclear beta-catenin stimulation ([1]; at 10 µM) 72.1% | viability decrease [3] 73.7% | tube area decrease [4] 110% | inhibition of viability [6] 54.4% | viability decrease (inhibition) [7] 62.3% | viability decrease (inhibition) [8] 78.5% | viability ([9]; at 0.000305 µM, OCI-P5x cells, with rucaparib 20 µM, 100% = cells with rucaparib alone) 56.8% | viability ([9]; at 0.000305 µM, OCI-P5x cells, without rucaparib) 15.2% | viability ([9]; at 0.00122 µM, OCI-C5x cells, with rucaparib 10 µM, 100% = cells with rucaparib alone) 93.2% | viability ([9]; at 0.00122 µM, OCI-P5x cells, with rucaparib 20 µM, 100% = cells with rucaparib alone) 62% | viability ([9]; at 0.00122 µM, OCI-P5x cells, without rucaparib) 15.8% | viability ([9]; at 0.00488 µM, OCI-C5x cells, with rucaparib 10 µM, 100% = cells with rucaparib alone) 92.5% | viability ([9]; at 0.00488 µM, OCI-P5x cells, with rucaparib 20 µM, 100% = cells with rucaparib alone) 97.7% | viability ([9]; at 0.0195 µM, OCI-C5x cells, with rucaparib 10 µM, 100% = cells with rucaparib alone) 66% | viability ([9]; at 0.0195 µM, OCI-C5x cells, without rucaparib) 80% | viability ([9]; at 0.0195 µM, OCI-P5x cells, with rucaparib 20 µM, 100% = cells with rucaparib alone) 67.9% | viability ([9]; at 0.0195 µM, OCI-P5x cells, without rucaparib) 70.9% | viability ([9]; at 0.0781 µM, OCI-C5x cells, with rucaparib 10 µM, 100% = cells with rucaparib alone) 28.7% | viability ([9]; at 0.0781 µM, OCI-C5x cells, without rucaparib) 22.9% | viability ([9]; at 0.0781 µM, OCI-P5x cells, with rucaparib 20 µM, 100% = cells with rucaparib alone) 35.2% | viability ([9]; at 0.0781 µM, OCI-P5x cells, without rucaparib) 23.5% | viability ([9]; at 0.313 µM, OCI-C5x cells, with rucaparib 10 µM, 100% = cells with rucaparib alone) 12% | viability ([9]; at 0.313 µM, OCI-C5x cells, without rucaparib) 10.8% | viability ([9]; at 0.313 µM, OCI-P5x cells, with rucaparib 20 µM, 100% = cells with rucaparib alone) 21% | viability ([9]; at 0.313 µM, OCI-P5x cells, without rucaparib) 12.5% | viability ([9]; at 1.25 µM, OCI-C5x cells, with rucaparib 10 µM, 100% = cells with rucaparib alone) 10.1% | viability ([9]; at 1.25 µM, OCI-C5x cells, without rucaparib) 10.5% | viability ([9]; at 1.25 µM, OCI-P5x cells, with rucaparib 20 µM, 100% = cells with rucaparib alone) 16.2% | viability ([9]; at 1.25 µM, OCI-P5x cells, without rucaparib) 13.2% | viability ([9]; at 5 µM, OCI-C5x cells, with rucaparib 10 µM, 100% = cells with rucaparib alone) 13.5% | viability ([9]; at 5 µM, OCI-C5x cells, without rucaparib) 11.4% | viability ([9]; at 5 µM, OCI-P5x cells, with rucaparib 20 µM, 100% = cells with rucaparib alone) 14.2% | viability ([9]; at 5 µM, OCI-P5x cells, without rucaparib) 10.5%
inactive: insulin secretion stimulation [2] 2.75% | GLP1 secretion stimulation [5] 6.7% | viability ([9]; at 0.000305 µM, OCI-C5x cells, with rucaparib 10 µM, 100% = cells with rucaparib alone) 109% | viability ([9]; at 0.000305 µM, OCI-C5x cells, without rucaparib) 112% | viability ([9]; at 0.00122 µM, OCI-C5x cells, without rucaparib) 107% | viability ([9]; at 0.00488 µM, OCI-C5x cells, without rucaparib) 109% | viability ([9]; at 0.00488 µM, OCI-P5x cells, without rucaparib) 103%

C[C@]1(Cn2ccnn2)[C@H](C(=O)O)N2C(=O)C[C@H]2S1(=O)=O
-0.0503: z-score [10, 15]
0.1%: nuclear beta-catenin stimulation ([1]; stimulation, at 2 µM)
inactive: nuclear beta-catenin stimulation ([1]; at 10 µM) -1.1% | insulin secretion stimulation [2] 10.1% | viability decrease [3] -2.3% | tube area decrease [4] -6% | GLP1 secretion stimulation [5] 1.9% | inhibition of viability [6] 3.3% | viability decrease (inhibition) [7] 17.8% | viability decrease (inhibition) [8] -1.5% | z-score [10, 14] -0.126 | remaining NAD [11] 10 nM

Cc1ncc([N+](=O)[O-])n1C
22.2%: nuclear beta-catenin stimulation ([1]; stimulation, at 2 µM)
inactive: nuclear beta-catenin stimulation ([1]; at 10 µM) 1.7% | insulin secretion stimulation [2] 4.1% | viability decrease [3] 38.9% | tube area decrease [4] -11.6% | GLP1 secretion stimulation [5] -0.5% | inhibition of viability [6] -2.3% | viability decrease (inhibition) [7] -12.5% | viability decrease (inhibition) [8] -4.4% | remaining NAD [11] 10 nM

CC(=C(CCOC(=O)C(C)C)SSC(CCOC(=O)C(C)C)=C(C)N(C=O)Cc1cnc(C)nc1N)N(C=O)Cc1cnc(C)nc1N
4.5%: nuclear beta-catenin stimulation ([1]; stimulation, at 2 µM)
active: insulin secretion stimulation [2] 31.5%
inactive: nuclear beta-catenin stimulation ([1]; at 10 µM) -0.6% | viability decrease [3] 20.6% | inhibition of viability [6] 30.9% | viability decrease (inhibition) [7] -6.3% | viability decrease (inhibition) [8] -3.9%

CC(=O)Oc1ccc2c(c1)CC[C@@H]1[C@@H]2CC[C@]2(C)[C@@H](O)CC[C@@H]12
active: viability decrease (inhibition) [7] 72.9%
4.6%: nuclear beta-catenin stimulation ([1]; stimulation, at 2 µM)
inactive: nuclear beta-catenin stimulation ([1]; at 10 µM) 6.2% | insulin secretion stimulation [2] 1.3% | viability decrease [3] 13.1% | tube area decrease [4] -71.2% | GLP1 secretion stimulation [5] 1.6% | inhibition of viability [6] 41.6% | viability decrease (inhibition) [8] 35.2% | luciferase signal [12] 36 AU

CCCCC(=O)O[C@]1(C(=O)CO)CC[C@H]2[C@@H]3CCC4=CC(=O)CC[C@]4(C)[C@H]3[C@@H](O)C[C@@]21C
0.1%: nuclear beta-catenin stimulation ([1]; stimulation, at 2 µM)
inactive: nuclear beta-catenin stimulation ([1]; at 10 µM) -1.9% | insulin secretion stimulation [2] 1.5% | viability decrease [3] -12.8% | tube area decrease [4] -17.7% | GLP1 secretion stimulation [5] -1.5% | inhibition of viability [6] 7.7% | viability decrease (inhibition) [7] 6.4% | viability decrease (inhibition) [8] -15.9% | remaining NAD [11] 10 nM | luciferase signal [12] 72 AU

CN(C)CCCO[C@@H]1[C@H]2OC(C)(C)O[C@H]2O[C@@H]1C(O)CO (stereo not given in full)
inactive: nuclear beta-catenin stimulation ([1]; at 10 µM) -2% | insulin secretion stimulation [2] 0.9% | viability decrease [3] 24.4% | tube area decrease [4] -18.7% | GLP1 secretion stimulation [5] 0.3% | viability decrease (inhibition) [7] 13.2%
-1%: nuclear beta-catenin stimulation ([1]; stimulation, at 2 µM)
active: inhibition of viability [6] 55.2% | viability decrease (inhibition) [8] 66.4%

CC(CC=O)CCCC(C)(C)O (stereo not given)
inactive: nuclear beta-catenin stimulation ([1]; at 10 µM) 0.5% | insulin secretion stimulation [2] 0.85% | GLP1 secretion stimulation [5] 3.1%
-1.3%: nuclear beta-catenin stimulation ([1]; stimulation, at 2 µM)

Cc1c(-c2ccc(O)cc2)n(Cc2ccc(OCCN3CCCCCC3)cc2)c2ccc(O)cc12
44.5%: nuclear beta-catenin stimulation ([1]; stimulation, at 2 µM)
6940: cell count [13, 19]
0.502: z-score [10, 15]
6380: cell count [13, 18]
0.888: fold change [13, 17]
inactive: insulin secretion stimulation [2] 4.3% | fold change [13, 16] 0.919 | z-score [10, 14] -0.437
active: nuclear beta-catenin stimulation ([1]; at 10 µM) -3.3% | viability decrease [3] 99.8% | inhibition of viability [6] 99.7% | viability decrease (inhibition) [7] 102% | viability decrease (inhibition) [8] 101%

C=CC(C)(O)CCC=C(C)CCC=C(C)C (stereo not given)
-0.9%: nuclear beta-catenin stimulation ([1]; stimulation, at 2 µM)
inactive: nuclear beta-catenin stimulation ([1]; at 10 µM) 2.7% | insulin secretion stimulation [2] -0.2% | GLP1 secretion stimulation [5] 9.7%

O=C(O)c1cc(N=Nc2ccc(O)c(C(=O)O)c2)ccc1O
0.766 and 0.877: fold change [13, 17]
-0.199: z-score [10, 15]
9060 and 9000: cell count [13, 18]
inactive: nuclear beta-catenin stimulation ([1]; at 10 µM) 1.3% | insulin secretion stimulation [2] 0.9% | viability decrease [3] 15.9% | inhibition of viability [6] 20.6% | viability decrease (inhibition) [7] -10.4% | viability decrease (inhibition) [8] 18.3% | fold change [13, 16] 0.936 and 1.24 | z-score [10, 14] -0.277 | remaining NAD [11] 10 nM
9680 and 7270: cell count [13, 19]
8.5%: nuclear beta-catenin stimulation ([1]; stimulation, at 2 µM)

CC(C)Cn1cnc2c1c(=O)n(C)c(=O)n2C
-1.3%: nuclear beta-catenin stimulation ([1]; stimulation, at 2 µM)
inactive: nuclear beta-catenin stimulation ([1]; at 10 µM) 1.9% | insulin secretion stimulation [2] 1.65% | viability decrease [3] 0% | GLP1 secretion stimulation [5] 3.4% | inhibition of viability [6] 31.9% | viability decrease (inhibition) [7] -1.5% | viability decrease (inhibition) [8] 11.3%

Cc1cccc(C)c1NC(=O)CC12CCCN1CCC2
inactive: nuclear beta-catenin stimulation ([1]; at 10 µM) 4.2% | insulin secretion stimulation [2] 0.3% | GLP1 secretion stimulation [5] 5%
1.3%: nuclear beta-catenin stimulation ([1]; stimulation, at 2 µM)

O=[N+]([O-])c1cccc(S(=O)(=O)NCCNS(=O)(=O)c2cccc([N+](=O)[O-])c2)c1
0.2%: nuclear beta-catenin stimulation ([1]; stimulation, at 2 µM)
inactive: nuclear beta-catenin stimulation ([1]; at 10 µM) 0.3% | insulin secretion stimulation [2] -0.55% | viability decrease [3] 38.9% | GLP1 secretion stimulation [5] 3.1% | inhibition of viability [6] 7.6% | viability decrease (inhibition) [7] 6.5% | viability decrease (inhibition) [8] 14.5%

O=C(O)C(S)C(S)C(=O)O (stereo not given)
0.8%: nuclear beta-catenin stimulation ([1]; stimulation, at 2 µM)
inactive: nuclear beta-catenin stimulation ([1]; at 10 µM) 2.3% | insulin secretion stimulation [2] 1.3% | viability decrease [3] -17% | tube area decrease [4] 14% | GLP1 secretion stimulation [5] 6.2% | inhibition of viability [6] -11.3% | viability decrease (inhibition) [7] -31.1% | viability decrease (inhibition) [8] -4.5% | luciferase signal [12] 96 AU
